# Experimental data taken from publication PMC5540273 (PLoS ONE, 2017).
# Test system: GSK3B
# Conditions: concentration: 1 μM, replicates: in singlicate; n = 1
# 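Also: KINOMEscan kinase panel screen.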
row,SMILES,%Inh [%]
1,CCCCc1nn2ncccc2c1-c1ccnc(Nc2ccc(N3CCN(C)CC3)cc2)n1 [GW684941],5
2,CC(C)c1nc(-c2cccc(NS(=O)(=O)c3c(F)cccc3F)c2F)c(-c2ccnc(Nc3ccc(N4CCOCC4)nc3)n2)s1 [GSK2008607],21
3,NCCCC(NC(=O)c1cc(Br)c(-c2ccnc3[nH]ccc23)s1)c1ccccc1.O=C(O)C(F)(F)F.O=C(O)C(F)(F)F (stereo not shown) [GSK1287544],15
4,CN(C)S(=O)(=O)c1cc(-c2ccc3nccc(-c4cccc(S(N)(=O)=O)c4)c3c2)cnc1N [GSK1669921],3
